Data from PubChem BioAssay (NCATS).
Several values for one entry are separate records, joined by “and”; a condition that tells them apart may be missing. Identical values can stand only once. Records with an inconclusive call do not appear. Where a call stands in place of a potency, no number is given. Activity calls are given as the source filed them. Unless noted, calls come from the whole dose curve.

What was measured:
[1] = target: Bile acid receptor (Homo sapiens) (UniProt Q96RI1); test: qHTS assay for small molecule antagonists of farnesoid X receptor signaling (AID 588526); settings: HEK293T FXR-UAS-bla, beta-lactamase ratio, antagonist mode; series mostly up to 76.7 µM
Bile acid receptor (Homo sapiens), sequence (Q96RI1 whole entry, looked up): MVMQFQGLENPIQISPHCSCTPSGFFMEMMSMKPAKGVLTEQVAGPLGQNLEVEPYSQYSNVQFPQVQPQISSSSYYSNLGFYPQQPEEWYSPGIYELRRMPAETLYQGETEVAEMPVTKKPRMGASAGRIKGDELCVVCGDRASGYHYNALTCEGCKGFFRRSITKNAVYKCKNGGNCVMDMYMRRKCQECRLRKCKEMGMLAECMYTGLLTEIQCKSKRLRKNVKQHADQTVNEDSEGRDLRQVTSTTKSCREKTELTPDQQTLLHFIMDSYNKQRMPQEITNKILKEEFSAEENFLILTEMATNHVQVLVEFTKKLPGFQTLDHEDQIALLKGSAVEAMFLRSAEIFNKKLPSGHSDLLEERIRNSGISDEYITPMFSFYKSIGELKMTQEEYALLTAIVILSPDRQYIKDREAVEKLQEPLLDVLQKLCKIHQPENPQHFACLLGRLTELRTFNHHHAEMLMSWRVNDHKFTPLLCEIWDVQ
Method in brief: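 Antagonist mode: titrated compounds tested against chenodeoxycholic acid stimulation (normalized to 50 uM CDCA and DMSO) in GeneBLAzer HEK293T cells for 16 h. Beta-lactamase read by CCF4 fluorescence; IC50 from Hill fits.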

[2] = target: Peroxisome proliferator-activated receptor gamma (Homo sapiens) (UniProt P37231); test: qHTS assay for small molecule agonists of peroxisome proliferator-activated receptor gamma signaling (AID 588536; active = well fitted curve in the direction sought with a large enough effect in the signal ratio, with a control signal flat, not every such curve was filed as active; the % refers to the signal ratio); settings: HEK293 PPARg-UAS-bla, beta-lactamase ratio, 16 h, percent of rosiglitazone response, DMSO as zero; series mostly up to 76.7 µM
Peroxisome proliferator-activated receptor gamma (Homo sapiens), sequence (P37231 whole entry, looked up): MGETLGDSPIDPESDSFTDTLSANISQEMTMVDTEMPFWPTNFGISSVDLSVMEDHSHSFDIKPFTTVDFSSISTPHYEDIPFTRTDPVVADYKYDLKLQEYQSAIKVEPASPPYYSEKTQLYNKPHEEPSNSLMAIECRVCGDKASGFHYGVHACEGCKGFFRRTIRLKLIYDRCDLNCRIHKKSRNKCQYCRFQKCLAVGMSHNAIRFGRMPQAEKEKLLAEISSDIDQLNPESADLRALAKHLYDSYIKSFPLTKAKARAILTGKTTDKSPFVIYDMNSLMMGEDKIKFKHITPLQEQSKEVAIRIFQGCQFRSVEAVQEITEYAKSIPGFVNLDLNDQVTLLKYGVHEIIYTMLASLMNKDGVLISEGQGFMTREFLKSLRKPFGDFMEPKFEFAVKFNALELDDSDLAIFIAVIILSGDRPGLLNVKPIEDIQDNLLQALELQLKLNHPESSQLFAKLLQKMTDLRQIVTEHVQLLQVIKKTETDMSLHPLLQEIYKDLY
Method in brief: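 Ratiometric blue/green fluorescence (405 nm excitation; 460 and 530 nm emission) from CCF4-loaded HEK293 reporter cells serves as signal. Exposure to test compounds lasts 16 h at 37 C in medium containing 1% charcoal/dextran-treated serum.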

[3] = target: Peroxisome proliferator-activated receptor gamma (Homo sapiens) (UniProt P37231); test: qHTS assay for small molecule antagonists of peroxisome proliferator-activated receptor gamma signaling (AID 588537; active = well fitted inhibition curve with a large enough effect in the signal ratio, with a control signal flat, not every such curve was filed as active; the % refers to the signal ratio; note: potency is the fitted concentration of half-maximal effect); settings: HEK293 PPARg-UAS-bla, beta-lactamase ratio, antagonist mode; series mostly up to 76.8 µM
Method in brief: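 PPARγ-UAS-bla HEK293 cells (3000/well) in 1% charcoal/dextran-stripped FBS are treated with compound, then stimulated with 50 nM rosiglitazone for 16 h at 37 °C. Read-out is CCF4 β-lactamase fluorescence after 2 h at RT. IC50 comes from Hill fits normalised to rosiglitazone and DMSO.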

[4] = target: Vitamin D3 receptor (Homo sapiens) (UniProt P11473); test: qHTS assay for small molecule antagonists of vitamin D receptor signaling (AID 588541); settings: HEK293T VDR-UAS-bla, beta-lactamase ratio, antagonist mode; series mostly up to 76.7 µM;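 note: receptor activated by calcitriol during compound treatment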
Method in brief: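 VDR-UAS-bla HEK293T cells in 2% charcoal-stripped FBS were stimulated with 1-alpha,25-dihydroxyvitamin D3 (3 nM final) plus compound for 16 h at 37 C. The beta-lactamase CCF4 readout was normalized to 50 nM agonist and DMSO, and Hill fits gave IC50.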

[5] = target: Vitamin D3 receptor (Homo sapiens) (UniProt P11473); test: qHTS assay for small molecule agonists of vitamin D receptor signaling (AID 588543); settings: HEK293T VDR-UAS-bla, beta-lactamase ratio, 16 h; series mostly up to 76.8 µM
Method in brief: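 β-lactamase reporter, VDR-UAS-bla HEK293T, agonist mode. Cells plated 5 h at 37 °C, compound titration 16 h at 37 °C, CCF4 dye 2 h RT, ratio 460/530 nm. Hill fit → EC50, efficacy vs 50 nM 1α,25-(OH)2D3.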

[6] = qHTS assay for small molecule antagonists of peroxisome proliferator-activated receptor delta signaling (AID 588535; active = well fitted inhibition curve with a large enough effect in the signal ratio, with a control signal flat, not every such curve was filed as active; the % refers to the signal ratio;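 for max response: cells co-treated with a PPAR-delta agonist as stimulator during compound exposure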); settings: HEK293T PPARd-UAS-bla, beta-lactamase FRET ratio, 18 h; 460 nm channel
Method in brief: (§1)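 Antagonist-mode beta-lactamase reporter (GeneBLAzer PPAR-delta-UAS-bla) in HEK293T cells, 2% charcoal/dextran FBS, 4000 cells/well. Compound titrations, 18 h at 37 C; CCF4 ratio read, IC50 and efficacy from Hill fits.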

[7] = target: Peroxisome proliferator-activated receptor delta (Homo sapiens) (UniProt Q03181); test: as above; settings: HEK293T PPARd-UAS-bla, beta-lactamase FRET ratio, 18 h; series mostly up to 76.7 µM
Peroxisome proliferator-activated receptor delta (Homo sapiens), sequence (Q03181 whole entry, looked up): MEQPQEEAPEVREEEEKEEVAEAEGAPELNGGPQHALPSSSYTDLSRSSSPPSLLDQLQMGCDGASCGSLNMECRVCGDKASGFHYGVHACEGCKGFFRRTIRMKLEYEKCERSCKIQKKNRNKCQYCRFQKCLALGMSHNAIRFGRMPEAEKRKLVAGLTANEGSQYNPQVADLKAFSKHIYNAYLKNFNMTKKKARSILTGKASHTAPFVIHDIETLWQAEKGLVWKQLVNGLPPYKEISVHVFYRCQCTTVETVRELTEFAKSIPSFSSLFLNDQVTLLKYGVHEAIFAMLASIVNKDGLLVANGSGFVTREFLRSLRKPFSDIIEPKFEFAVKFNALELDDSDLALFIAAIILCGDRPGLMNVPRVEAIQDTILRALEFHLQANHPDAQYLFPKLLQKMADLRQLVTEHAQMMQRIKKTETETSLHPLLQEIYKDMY
Method in brief: as §1

[8] = qHTS assay for small molecule agonists of retinoid X receptor alpha signaling (AID 588544); settings: HEK293T RXRa-UAS-bla, beta-lactamase reporter, 18 h; 530 nm emission
[9] = target: Glucocorticoid receptor (Homo sapiens) (UniProt P04150); test: qHTS assay for small molecule agonists of glucocorticoid receptor signaling (AID 588532; active = well fitted curve in the direction sought with a large enough effect in the signal ratio, with a control signal flat; the % refers to the signal ratio); settings: HeLa MMTV-bla, beta-lactamase ratio, agonist, 18 h; stronger effect = higher value; percent of dexamethasone control, DMSO zero
Glucocorticoid receptor (Homo sapiens), sequence (P04150 whole entry, looked up): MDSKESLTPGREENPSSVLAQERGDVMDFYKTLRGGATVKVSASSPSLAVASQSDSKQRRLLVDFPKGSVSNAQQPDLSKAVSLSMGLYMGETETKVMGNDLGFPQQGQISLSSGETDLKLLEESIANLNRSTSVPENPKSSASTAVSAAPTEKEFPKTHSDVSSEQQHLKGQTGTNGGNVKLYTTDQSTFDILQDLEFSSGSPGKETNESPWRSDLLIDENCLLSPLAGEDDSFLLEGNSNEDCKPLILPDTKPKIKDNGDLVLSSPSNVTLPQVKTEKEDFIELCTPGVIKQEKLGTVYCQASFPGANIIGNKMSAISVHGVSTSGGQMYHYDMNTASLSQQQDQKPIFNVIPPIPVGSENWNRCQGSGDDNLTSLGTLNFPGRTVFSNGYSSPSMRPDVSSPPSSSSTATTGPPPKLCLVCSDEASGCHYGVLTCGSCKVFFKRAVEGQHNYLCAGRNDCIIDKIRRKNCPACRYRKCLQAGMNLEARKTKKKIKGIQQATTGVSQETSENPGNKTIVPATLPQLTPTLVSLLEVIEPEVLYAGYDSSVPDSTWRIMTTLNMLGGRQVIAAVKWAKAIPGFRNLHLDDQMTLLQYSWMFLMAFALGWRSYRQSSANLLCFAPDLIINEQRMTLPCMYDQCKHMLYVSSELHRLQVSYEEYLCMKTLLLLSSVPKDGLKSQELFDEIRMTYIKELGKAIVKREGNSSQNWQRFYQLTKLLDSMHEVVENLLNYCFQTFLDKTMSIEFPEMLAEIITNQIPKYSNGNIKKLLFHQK
Method in brief: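 Cells were plated and rested 3-5 h at 37 C, compounds were added in titration and incubated 18 h, then CCF4 substrate was loaded for 2 h at RT before reading blue/green fluorescence. EC50 came from Hill-equation fitting.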

[10] = target: Glucocorticoid receptor (Homo sapiens) (UniProt P04150); test: qHTS assay for small molecule antagonists of glucocorticoid receptor signaling (AID 588533; active = well fitted inhibition curve with a large enough effect in the signal ratio, with a control signal flat, not every such curve was filed as active; the % refers to the signal ratio; note: potency is the fitted concentration of half-maximal effect); settings: HeLa MMTV-bla, GRE beta-lactamase ratio, antagonist mode, 18 h; series mostly up to 76.8 µM
Method in brief: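 Antagonist-mode qHTS: compound titrations added to GRE-bla HeLa cells, then dexamethasone 2 nM final; 18 h, 37 C. CCF4 FRET fluorescence normalized to dexamethasone and DMSO; IC50 from Hill fit.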

| SMILES | outcome [1] | outcome [2] | Potency [3] | outcome [4] | outcome [5] | max response [6] | outcome [7] | max response [8] | activation [9] | Potency [10] |
| --- | --- | --- | --- | --- | --- | --- | --- | --- | --- | --- |
| CCn1cc(C(=O)O)c(=O)c2ccc(C)nc21 | inactive | inactive | inactive | inactive | inactive | – | – | – | – | – |
| O=C(O)Cc1cccc2ccccc12 | inactive | – | inactive | inactive | inactive | 10.6% and 0.107% | inactive | -5.32% and -9% | – | – |
| O=C(O)c1cc(O)c2c(c1)C(=O)c1cccc(O)c1C2=O | – | – | – | – | – | – | – | – | 1.5% (inactive) | – |
| CCCNC(=O)NS(=O)(=O)c1ccc(Cl)cc1 | – | inactive | inactive | inactive | inactive | 8.72% | inactive | 2.79% and 10.5% | 0.922% (inactive) and 6.93% (inactive) | inactive |
| CC1=C(/C=C/C(C)=C/C=C/C(C)=C/C(=O)Nc2ccc(O)cc2)C(C)(C)CCC1 | – | – | – | – | inactive | – | – | – | – | – |
| O=c1[nH]cnc2c1ncn2[C@H]1CC[C@@H](CO)O1 | – | inactive | – | – | – | 45.2% | inactive | 0.954% and -9.72% | 10.5% (inactive) and 6.23% (inactive) | inactive |
| CC(=O)c1ccc(S(=O)(=O)NC(=O)NC2CCCCC2)cc1 | inactive | inactive | inactive | inactive | inactive | 3.83% and 9.27% | inactive | 0.432% and 9.79% | 9.83% (inactive) and -7.15% (inactive) | inactive |
| O=c1cc(-c2ccc(O)cc2)oc2cc(O)cc(O)c12 | – | – | 44.7 µM (active) | – | – | – | – | – | – | 31.6 µM (active) |
| O=c1c(O)c(-c2ccc(O)cc2)oc2cc(O)cc(O)c12 | inactive | – | inactive | – | – | -17.2% and 39.5% | inactive | 23% | -2.66% (inactive) and -3.79% (inactive) | – |
| O=C1NC(=O)C(c2ccccc2)(c2ccccc2)N1 | – | inactive | inactive | – | – | -66.4% and 31.2% and 54.5% | inactive | -1.34% and -8.57% and -15.1% | -3.98% (inactive) and -0.765% (inactive) and -12.7% (inactive) | inactive |
| CCCCC1C(=O)N(c2ccccc2)N(c2ccccc2)C1=O | inactive | inactive | inactive | – | – | – | – | 4.5% and 6.7% | -0.201% (inactive) and -2.53% (inactive) | inactive |
| CC(=O)O[C@]1(C(C)=O)CC[C@H]2[C@@H]3C=C(Cl)C4=CC(=O)[C@@H]5C[C@@H]5[C@]4(C)[C@H]3CC[C@@]21C | – | – | – | inactive | – | – | – | – | – | – |
| CN(C)CCC(c1ccccc1)c1ccccn1 (stereo not given) | – | inactive | – | inactive | inactive | 37.9% | inactive | -9.83% | 4.14% (inactive) | – |
| O=c1cc(-c2ccccc2)oc2cc(O)cc(O)c12 | – | – | – | – | – | – | – | – | -10.9% (inactive) | – |
| CC/C(=C(\c1ccccc1)c1ccc(OCCN(C)C)cc1)c1ccccc1 | – | – | inactive | – | – | – | – | – | 5.77% (inactive) and -2.85% (inactive) | inactive |
| O=C(O)c1cc(-c2ccccc2)nc2ccccc12 | inactive | – | inactive | – | inactive | 54.7% | inactive | 26.3% | – | inactive |
| CC(C)OC(=O)C(C)(C)Oc1ccc(C(=O)c2ccc(Cl)cc2)cc1 | inactive | – | – | inactive | inactive | 43.3% | inactive | – | 0.14% (inactive) | inactive |
| O=c1c(-c2ccc(O)cc2)coc2cc(O)ccc12 | inactive | inactive | inactive | – | – | 40.9% and 70.8% | inactive | – | -8.98% (inactive) and -6.42% (inactive) | inactive |
| CC(=O)N[C@@H](CS)C(=O)O | inactive | inactive | – | inactive | – | -4.28% | inactive | -10.9% | – | inactive |
